Y pestis TopoI: inhibitors of Yersinia pestis topoisomerase I; Y. pestis Topo-I cleavage product accumulation, plate reader; activity, % at 10 µM; 0.064% of 360,000 active; in the data active = activity above about 50%, passing the limit was not always enough
GDH-TPI counter-1: counter-screen for M. tuberculosis FBA inhibitors: GDH-TPI coupled enzymes | GDH-TPI coupled enzyme counterscreen, NADH absorbance | inhibition, % at 4.8 µM | 1.2% of 360,000 active; in the data active = inhibition above about 30%;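 also: 0% = DMSO wells and 100% = wells lacking the enzyme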
TcdB inh: inhibitors of Clostridioides difficile toxin B glycohydrolase; P18177; TcdB glycohydrolase enzymatic assay, plate reader; inhibition, % at 9.99 µM; 0.24% of 350,000 active; AID 652162; in the data active = inhibition above about 10%
FBA Mtb inh: Mtb fructose-bisphosphate aldolase inhibition | 2.3% of 360,000 active | purified M. tuberculosis FBA, fluorescence read-out | P9WQA3 | inhibition, % at 1 µM;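 also: 0% = vehicle and 100% = reference inhibitor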
Target sequence (P9WQA3 whole entry, looked up): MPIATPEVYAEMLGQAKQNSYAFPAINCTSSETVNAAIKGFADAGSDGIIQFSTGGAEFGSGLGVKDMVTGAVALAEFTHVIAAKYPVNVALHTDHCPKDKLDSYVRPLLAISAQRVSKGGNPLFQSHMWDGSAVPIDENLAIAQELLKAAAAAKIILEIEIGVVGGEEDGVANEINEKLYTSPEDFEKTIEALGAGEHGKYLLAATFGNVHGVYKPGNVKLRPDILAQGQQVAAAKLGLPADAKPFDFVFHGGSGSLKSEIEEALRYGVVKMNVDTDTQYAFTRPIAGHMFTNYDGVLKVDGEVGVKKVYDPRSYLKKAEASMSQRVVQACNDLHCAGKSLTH
PrPC surface inh: inhibitors of human cell surface prion protein PrPC; P04156; inhibition, % at 13.8 µM; TR-FRET read-out; AID 720596; 0.43% of 370,000 active; in the data active = inhibition above about 24%; also: 0% = median of the test wells and 100% = reference compound wells
Mtb FBA inh conf: confirmation of M. tuberculosis fructose-bisphosphate aldolase inhibitors; shares compounds with FBA Mtb inh; purified M. tuberculosis FBA, fluorescence read-out; inhibition, % at 1 µM; 78% of 5,600 active; AID 651616;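 also: 0% = vehicle wells and 100% = reference inhibitor wells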
GDH-TPI counter-2: counter-screen for M. tuberculosis FBA inhibitors: GDH-TPI coupled enzyme inhibition. inhibition, % at 1 µM. 81% of 5,600 active. GDH-TPI coupled enzyme counterscreen, fluorescence. shares compounds with FBA Mtb inh; in the data active = inhibition above about 10%
The depositor's hits bear a star; nt = no result shown; + = active, no number. Compounds with a hit are over-represented: about 3.2% of the library has one in this group of screens. Rule as the data show it, unless noted: active = inhibition above about 27%; inactive = the rest.

SMILES	Y pestis TopoI	GDH-TPI counter-1	TcdB inh	FBA Mtb inh	PrPC surface inh	Mtb FBA inh conf	GDH-TPI counter-2
C[C@H](CO)N1C[C@H](C)[C@H](CN(C)Cc2ccc3c(c2)OCO3)Oc2ccc(NS(=O)(=O)c3cccs3)cc2C1=O	nt	nt	0	nt	nt	nt	nt
C[C@@H](NC(=O)C[C@H]1CC[C@H](NC(=O)Cc2ccccn2)[C@H](CO)O1)c1ccccc1	nt	nt	-1	nt	nt	nt	nt
CC1(C)CC(=O)c2cc(OCC(=O)NCc3cccnc3)ccc2O1	-3	-1	0	62*	5	-3	-6
NC(=O)C1CCN(C(=O)COc2ccc3ccc(=O)oc3c2)CC1	-6	15	2	30*	2	2	-3
O=C(NCCc1ccccc1)c1cnc2ccccn2c1=O	2	30	nt	105*	0	113*	88*
COc1ccc(CCNC(=O)COC(=O)c2ccccc2NCCO)cc1OC	13	5	3	91*	1	128*	78*
CC(=O)c1cc2c(ccc3ccccc32)oc1=O	2	11	1	50*	-2	73*	60*
O=C(Nc1ccccc1-c1nnc(SCc2ccc(Cl)cc2)o1)c1ccccc1	-10	6	nt	-2	3	nt	nt
COc1ccc(-c2nc3ncnn3cc2C)cc1F	1	-4	-3	73*	5	+	+
Cc1ccc2nc(-c3ccc(C#N)cc3)c(Cc3ccccc3C(F)(F)F)n2c1	nt	nt	1	78*	0	29*	27*
CN(C)c1nc(-c2cccs2)cc(C(F)(F)F)c1C#N	4	17	0	35*	-1	0	-4
C[C@@H]1CN([C@H](C)CO)C(=O)c2cccc(NS(=O)(=O)c3cn(C)cn3)c2O[C@@H]1CN(C)Cc1ccccc1	nt	nt	-1	nt	nt	nt	nt
CC1(C)Cc2c(c(-c3ccco3)nc3sc4c(NCCCO)ncnc4c23)CO1	4	48*	3	37*	7	43*	24*
O=C(c1cnccn1)N1CC(=O)N2[C@@H](CO)[C@@H](c3ccc(C#CCc4ccccc4)cc3)[C@@H]2C1	nt	nt	-1	nt	nt	nt	nt
O=[N+]([O-])c1ccc(O)c(-c2nc(-c3ccccc3)c(-c3cccs3)[nH]2)c1	-3	8	nt	2	1	nt	nt
CCOc1ccc(-c2nnc(-c3cccs3)o2)cc1	-2	8	nt	75*	-3	54*	46*
CN(C(=O)c1ccncc1)c1nnc(-c2ccncc2)s1	-4	1	nt	43*	nt	92*	81*
C[C@H](CO)N1C[C@H](C)[C@@H](CN(C)C(=O)CCCN(C)C)OCCCC[C@H](C)Oc2ccc(NS(=O)(=O)c3ccc(F)cc3)cc2C1=O	nt	nt	-1	nt	nt	nt	nt
Cc1ccc(CSc2nnc(-c3ccccc3N)c(=O)[nH]2)cc1	1	9	nt	-1	2	nt	nt
COc1ccc(NC(=O)N2CC(=O)N3[C@@H](CO)[C@H](c4ccc(-c5ccc(C)cc5)cc4)[C@@H]3C2)cc1	nt	nt	1	nt	nt	nt	nt
CC(C)[C@H](NC(=O)C1CC(=O)N(c2ccc3c(c2)OCCO3)C1)C(=O)NC1CCCC1 (some centres not stated)	2	-3	2	96*	0	+	+
O=C(C[C@H]1C[C@@H]2c3cc(NS(=O)(=O)c4ccc(F)cc4)ccc3O[C@@H]2[C@H](CO)O1)NC1CCCC1	nt	nt	-1	nt	nt	nt	nt
C[C@H](CO)N1C[C@H](C)[C@@H](CN(C)S(=O)(=O)c2cccs2)Oc2c(NC(=O)c3cnccn3)cccc2C1=O	nt	nt	0	nt	nt	nt	nt
CC(C)C(C(=O)NC(C)(C)C)N1C(=O)c2ccccc2C1=O (configuration not stated)	-5	3	nt	1	0	nt	nt
CCOc1cc(/C=C/C(=O)c2ccc3c(c2)OCCO3)ccc1OCC(=O)N(C)C	-1	11	1	-1	-12	nt	nt
SMILES	Y pestis TopoI	GDH-TPI counter-1	TcdB inh	FBA Mtb inh	PrPC surface inh	Mtb FBA inh conf	GDH-TPI counter-2
COc1ccccc1/C=N/NC1=NCCCCC1	5	18	nt	-2	-11	nt	nt
Cc1ccc(S(=O)(=O)N[C@H]2C=C[C@H](CC(=O)N3CCN(c4ccccc4)CC3)O[C@@H]2CO)cc1	nt	nt	-1	nt	nt	nt	nt
COc1ccc(-c2oc3ncnc(N)c3c2-c2ccccc2)cc1	-9	5	nt	27*	-7	5	-2
C[C@@H]1CCCCO[C@H](CN(C)C(=O)C2CCCCC2)[C@@H](C)CN([C@@H](C)CO)C(=O)c2cc(NC(=O)Nc3ccc(C(F)(F)F)cc3)ccc2O1	nt	nt	0	nt	nt	nt	nt
COc1ccc(-c2cc3nc(-c4ccccc4)cc(N4CCC(O)CC4)n3n2)cc1	25	12	nt	80*	7	39*	27*
COc1ccccc1C#Cc1cnc2c(c1)C(=O)N([C@@H](C)CO)C[C@H](C)[C@H](CN(C)C(=O)CN(C)C)O2	nt	nt	0	nt	nt	nt	nt
Cc1nc(NS(=O)(=O)c2ccccc2)sc1C(=O)NN	-6	11	-2	2	-1	nt	nt
CN(c1ccccc1)S(=O)(=O)c1cccc(NC(=O)CN2C(=O)NC3(CCCCC3)C2=O)c1	2	6	0	38*	-2	88*	52*
O=C(N[C@H]1CC[C@@H](CCNS(=O)(=O)c2ccc(F)cc2)O[C@H]1CO)c1cccnc1	nt	nt	0	nt	nt	nt	nt
COc1ccc(-c2cc(C(=O)N/N=C/c3ccc4c(c3)OCO4)c3ccccc3n2)c(OC)c1	2	19	nt	5	16	nt	nt
O=S(=O)(N[C@H]1CC[C@@H](CCn2cc(-c3ccccc3F)nn2)O[C@H]1CO)c1ccc(Cl)cc1	nt	nt	0	nt	nt	nt	nt
Cc1cc(=O)oc2cc(OC(C)C)ccc12	-1	10	nt	73*	6	+	178*
Cc1c(OCC(=O)N2CCC(C(N)=O)CC2)ccc2c1oc(=O)c1ccccc12	-1	15	0	28*	-2	130*	101*
COc1cc2sc(-c3ccc(S(C)(=O)=O)cc3)c(C(=O)NCCCCO)c2cc1OC	0	31*	1	46*	-23	46*	30*
COc1ccccc1C1CN(c2ccccc2)N=C1c1cccs1 (configuration not stated)	-17	7	4	85*	7	4	-5
CN(C)CCNC(=O)c1cccn(Cc2cc(C(F)(F)F)cc(C(F)(F)F)c2)c1=O	0	12	2	61*	-14	2	-2
O=C(O)c1ccc(C(=O)Nc2cccc3ccccc23)c(C(=O)O)c1	-5	9	2	54*	0	155*	111*
CNc1oc(-c2ccc(OCc3ccccc3)cc2)nc1C#N	28	6	nt	74*	4	84*	70*
COc1cccc(C2CN(c3ccc(F)cc3F)N=C2c2cccs2)c1OC (configuration not stated)	10	5	nt	86*	7	168*	120*
Cc1cc2oc(=O)cc(CN3CCOCC3)c2cc1Cl	-3	-5	0	-2	2	nt	nt

Bioassay records (PubChem)
